Where a chain is given by its changes, count along the chain named. The full ranking holds about 24,000 sequences; the median of “enrichment r” is about 0.99, and the highest 2% start at about 3.7. What follows is part of a selection rich in the highest values, with near analogues and random picks from the rest.
T1: UNK ZnF1-3 (human, UniProt Q9C0B0 31-174)
T1 sequence: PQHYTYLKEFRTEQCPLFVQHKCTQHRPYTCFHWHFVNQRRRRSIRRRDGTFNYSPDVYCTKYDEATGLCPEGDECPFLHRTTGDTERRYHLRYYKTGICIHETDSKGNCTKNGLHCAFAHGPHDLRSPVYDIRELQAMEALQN

B1: chr11:100882373:100882374:+_ENSMUSG00000019302_ENSMUST00000044721|mus_mus|FALSE|FALSE (ssRNA)
RNA: GGGAGUUCUACAGUCCGACGAUCUUCCUGGUUAGUGUUGAUUUCCUUCAGUUCAUUUUCAAUCUUCUCGAAAUUGGCCUCUAAGUCGAUCAUGUCCCGAGGGAAGGGCACCUCUGGGUUUUCACCGGUGUCCAUAAUUGGGAUCAACAGAGGAUUGAGCAUCA
B2: 90660906_90661026_1561_CDS_ENSG00000112182_ENST00000537989|human|control|control (ssRNA)
RNA: GGGAGUUCUACAGUCCGACGAUCAUCCCCCGCUCUGUCCUUGGCGUCAGGCUCAUCUCCAGACAGGCAGAGCGUGAUGCUCUCUUCCUCAUUCUCUUCACUGGGCGGCUCACUUUUAAUCUGCCCCCUGGCAAGCCCCGGCUUCAACAGAGGAUUGAGCAUCA
B3: chr2:119552488:119552489:+_ENSMUSG00000027304_ENSMUST00000028767|mus_hu|FALSE|FALSE (ssRNA)
RNA: GGGAGUUCUACAGUCCGACGAUCGAACAUCGCUUCUUUCCACUUCAUAAACUCACUUUCGGUGAAUUCUUGGUUUGAGACAAACUCUAAACGGAACACGCGUUGGUCAUUGCCAUGCCGUAGUUGCAGCCCUUUGUUUGUUCUCAACAGAGGAUUGAGCAUCA
B4: 98509248_98511339_722_CDS_ENSG00000140450_ENST00000268042|human|control|control (ssRNA)
RNA: GGGAGUUCUACAGUCCGACGAUCGUAUCCCUUUCUUUCAAUUUUGGCACUCAGCGAGACUGGACCAGAAGUGAAAAACCAACAGCCAACCAUUUUCUCUUGAGUUUUCAAUACAGGGGUUAAUAAUGCUGGUGUGUUGACAUCCAACAGAGGAUUGAGCAUCA
B5: chr16:45382771:45382772:-_ENSMUSG00000022661_ENSMUST00000163230|mus_mus|mus_mus_mus_hu_True|1_38 (ssRNA)
RNA: GGGAGUUCUACAGUCCGACGAUCCUGGGUCAUGUUAUAAGACAAAUGGACAGGGAGGGCAUGCUUCUCAAAAAAUGUGAGCUAUUGUCUAAGACUAACAAUAUUGCUCUAGCUAUAAAAAUAAGUUAAAUGAAUAAACAUUACCAACAGAGGAUUGAGCAUCA
B6: chr16:45382771:45382772:-_ENSMUSG00000022661_ENSMUST00000163230|mus_mus|mus_mus_mus_hu_True|38_88 (ssRNA)
RNA: B5 RNA with C50U, A137G, C138U, A139U, U140A, U141A, A142G, C143A
B7: chr16:45382771:45382772:-_ENSMUSG00000022661_ENSMUST00000163230|mus_mus|mus_mus_mus_hu_True|38_98 (ssRNA)
RNA: GGGAGUUCUACAGUCCGACGAUCCUGGGUCAUGUUAUGGGCCCAAUGGACAGGGAGGGCAUGCUUCUCAAAAAAUGUGAGCUAUUGUCUAAGACUAACAAUAUUGCUCUAGCUAUAAAAAUAAGUUAAAUGAAUAAGUUAAGACAACAGAGGAUUGAGCAUCA
B8: chr3:8561242:8561243:+_ENSMUSG00000027500_ENSMUST00000029002|mus_hu|FALSE|FALSE (ssRNA)
RNA: GGGAGUUCUACAGUCCGACGAUCAACAACCAGCUCACAGUUUCCAAGUGGAAAAAUAUUCAGUAGCAUCAUGUACUUGUACUAUAGGUAAGAGCUUAAAAUGAACAUCAUCAAUCAUGGCAUCCACAAAUAAGCCACCUGACACAACAGAGGAUUGAGCAUCA
B9: 107603385_107603505_2018_CDS_ENSG00000091136_ENST00000393561|human|control|control (ssRNA)
RNA: GGGAGUUCUACAGUCCGACGAUCGGAAUAUGGUAUGUUGUCAAUGAAAAACUCCAAAUAAGCCCCUUCAGGCACUCGGACGAAGCCGGCUCCAGUCCAGGAGGGAAUCCGGUCCUGGAUAUAUUGCCGCUCCACUAUGCUAACCAACAGAGGAUUGAGCAUCA
B10: chr16:45382771:45382772:-_ENSMUSG00000022661_ENSMUST00000163230|mus_mus|mus_mus_mus_hu_True|38_108 (ssRNA)
RNA: B7 RNA with G27A, C30G, A31U, G33A, A36G, G38A, G39A, C41A, C43A

Target: T1, UNK ZnF1-3
Test: nsRBNS (natural sequence RNA bind-n-seq); RBNS binding buffer (assumed for nsRBNS): 25 mM Tris pH 7.5, 150 mM KCl, 3 mM MgCl2, 0.01% Triton X-100, 500 ug/ml BSA, 20 U/ml SUPERase-In, 4 C; UNK is unkempt and MSI1 is Musashi-1; names of the RNAs are library labels; protein concentration not given here; high values mean tight binding

Point of comparison: B1, binding signal 0.394 enrichment R. Against it:
- B2 — higher, 0.641 enrichment R
- B3 — higher, 0.468 enrichment R
- B4 — higher, 1.16 enrichment R
- B5 — higher, 6.59 enrichment R
- B6 — higher, 7.9 enrichment R
- B7 — higher, 11.2 enrichment R
- B8 — higher, 1.49 enrichment R
- B9 — higher, 0.989 enrichment R
- B10 — higher, 8.75 enrichment R

From article PMC12136788
